This assay has as its system HL-60(TB) leukemia. The assay is described as follows: NCI-60 one-dose screen, 48 h (100 = growth as untreated, 0 = no growth, -100 = all killed). As to conditions: 10 µM unless noted.

Compounds without any hit were thinned out: in the full panel of roughly 83,000, 20% have a hit.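 Plates (96-well) were seeded with cells, treated with compound at one concentration, and incubated for 48 hours before percent growth was determined.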 Calls of active or inactive are those of the source. The calls were made as follows: active = growth percent below 10; inactive = the rest.

As to `CCn1c(Cc2ccccc2Nc2c(Cl)cccc2Cl)nnc1SCC(=O)Nc1cccc(OC)c1`, the growth was 53.6% (inactive).

Turning to `CS(=O)CC1=NC(=N)N=C1CS(C)=O` (stereo not given), the growth is 91.2% (inactive).

On to `C[C@@H]1COC(Nc2ccc3ncnc(Nc4ccc(OCc5nccs5)c(Cl)c4)c3c2)=N1`, for which the growth was 31.3% (inactive).

As to `COc1ccc(-c2cc(-c3cccnc3)nc3sc4c(=O)n(-c5ccc(C)cc5)cnc4c23)cc1OC`, the growth was 107% (inactive).

Consider `COc1ccc(-c2nc(-c3nc4ccc(Cl)cc4[nH]3)c3ccccn23)cc1`, for which the growth is 82.8% (inactive).

In the case of `COc1ccc2c(c1)[nH]c(=O)c1c3cccc(F)c3cn21`, the growth is 11.2% (inactive).

For the molecule `Cn1ncc(Cl)c1-c1cc(C(=O)N[C@H](CN)Cc2ccc(F)c(F)c2)oc1Cl`, the growth was -35.6% (active).

Turning to `O=C(CC(NC(=O)OCc1ccccc1)C(=O)OCc1ccccc1)OCc1ccccc1` (stereo not given), the growth is 126% (inactive).

On to `Cc1nc(-c2ccccc2)cc2c(O)c(C(=O)NN)[nH]c(=O)c12`, for which the growth is 126% (inactive).

Regarding `Clc1nc2ccc(Br)cc2cc1-c1nc2ccccc2[nH]1`, the growth was 87.6% (inactive).

Take `O=C(/C=C/C12c3ccccc3C(c3ccccc31)C1C(=O)N(c3ccccc3)C(=O)C12)c1ccc(Cl)cc1` (stereo not given): the growth is 10.7% (inactive).

For the molecule `COc1ccc2[nH]c(=O)c(CN3CCN(c4nccc(-c5ccc(Cl)cc5)n4)CC3)cc2c1`, the growth was 90.1% (inactive).

For `COc1ccc(S(=O)(=O)n2cc(C3OC(c4cc(OC)c(OC)c(OC)c4)=NN3C(C)=O)c3ccccc32)cc1OC` (stereo not given), the growth was 111% (inactive).

Turning to `Nc1nn(C(=O)Nc2ccc(Cc3ccccc3)cc2)c2ccc(Cl)cc12`, the growth is 24.9% (inactive).

Turning to `N=C1S/C(=C/c2ccc(-c3ccc4c(c3)C(=O)NC4=O)o2)C(=O)N1c1ccc(Br)cc1`, the growth was 50.5% (inactive).

Consider `CN(C1c2ccccc2Oc2ccccc21)S(=O)(=O)c1cc(Cl)ccc1Cl`, for which the growth is 15.7% (inactive).

In the case of `O=C1Nc2ccccc2/C1=N/N=C/c1ccsc1`, the growth was 99.4% (inactive).

For the molecule `CC(=O)O[C@H]1CC[C@]2(C)[C@H]3CC=C4[C@@H]5CC(C)(C)CC[C@]5(C(=O)NCCNCCN)CC[C@@]4(C)[C@]3(C)CC[C@H]2C1(C)C`, the growth was -67.6% (active).

`Cc1cnc(C(=O)NNc2nc3sc4c(c3c(=O)[nH]2)C(C)CCC4)cn1` (stereo not given): the growth was -30.7% (active).

Regarding `CCOc1ncc([N+](=O)[O-])c(OCC)n1`, the growth is 108% (inactive).

With `Cc1cnc(SCc2ccc(Cl)cc2Cl)nc1Nc1ccc(Cl)c(Cl)c1`, the growth was 81% (inactive).

`CCOC(=O)c1cc(C(=O)c2cc(OC)cc(OC)c2)n2nc(C)ccc12`: the growth was -16.5% (active).

With `O=C(O)COc1ccc(Cl)cc1C1CCCCC1`, the growth is 116% (inactive).

As for `COc1ccc(Nc2nccc(Nc3ccc4[nH]ncc4c3)n2)cc1`, the growth was 59.6% (inactive).

With `CCOC(=O)C(NC(=O)C(Cl)Cl)C(O)c1ccccc1` (stereo not given), the growth was 113% (inactive).

Turning to `CN1CCN(CCNC(=O)c2cccc(CN3c4cccc5c4C(=Cc4cccnc43)N(C)C5=O)c2)CC1`, the growth was -6.25% (active).

On to `O=C1/C(=C/c2ccc(Oc3ccccc3)cc2)N=C(c2ccccc2)N1CCc1cccs1`, for which the growth is 86% (inactive).

With `COC(=O)C1C2CC3c4[nH]c5cc(OC)ccc5c4CCN3CC2CC(OC2CCCCO2)C1OC` (stereo not given), the growth was 98.7% (inactive).

Take `Cc1ccc(CC#N)cc1C`: the growth is 116% (inactive).

Consider `ClC1=C(Cl)C(Cl)=C(Cl)C1=C/C=C/c1ccccc1`, for which the growth is -45.5% (active).

For the molecule `CN1C(=O)N(C)C2C1NN=c1s/c(=C\c3ccccc3F)c(=O)n12` (stereo not given), the growth is -46.5% (active).

Regarding `CC(C)C(=O)c1ccc(Cl)s1`, the growth is 99.9% (inactive).

For `NNC(=S)N/N=C/c1ccccn1`, the growth was 1% (active).

`COc1ccc(-c2nc3sc(-c4ccccc4)c(-c4ccccc4)n3c2/C=C/c2ccc(F)cc2)cc1`: the growth is 105% (inactive).

As to `Clc1ccc2c(c1)N(CCCN1CCCC1)c1ccccc1S2`, the growth was 17.1% (inactive).

For the molecule `O=[N+]([O-])c1cccc(C2CC(c3ccccc3)=Nc3ccccc3S2)c1` (stereo not given), the growth was 84.7% (inactive).

Take `CC(C)(C)c1cc(Cl)c(O)c(CNCCO)c1`: the growth is 117% (inactive).

As to `COc1cc(Cl)cc(-c2nn(-c3cccc(NC(=O)c4ccc(N5CCOCC5)c(C(F)(F)F)c4)c3)cc2-c2ccncc2)c1`, the growth was 2.73% (active).

With `COc1ccc(N=N/N=c2\sc3cc(OC)ccc3n2C)cc1`, the growth is 102% (inactive).

As for `O=C(S)CNC(=O)c1ccccc1`, the growth was 91% (inactive).

With `CCCCCCCCCCCCCC/C=C\C(CC(=O)O)C(=O)O` (stereo not given), the growth is 72.4% (inactive).

Regarding `CS(=O)(=O)Cc1cnc(C2OCCO2)s1`, the growth was 88.5% (inactive).

With `O=C1C(Cl)=C(NCCN2CCOCC2)C(=O)c2ncccc21`, the growth is -45.5% (active).

In the case of `O=C1/C(=C/c2ccccc2)CCC/C1=C\c1ccccc1`, the growth is 97.8% (inactive).

On to `Cc1nc2ccccc2c(/C=C/c2ccc(F)cc2)c1C(=O)/C=C/c1ccccc1`, for which the growth is 7.37% (active).

Take `CC/C(=C(\CC)c1ccc(OCCN(CC)CC)cc1)c1ccc(OCCN(CC)CC)cc1`: the growth is -3.52% (active).

Turning to `COc1cc(N=Nc2ccc(N)cc2)c(OC)cc1N=Nc1ccccc1.[Cl][Zn][Cl]`, the growth was 73.5% (inactive).

For the molecule `COc1ccc(-c2ccc(=O)oc2-c2cc(OC)c(OC)c(OC)c2)cc1O`, the growth was -55.6% (active).

On to `Cc1ccc(S(=O)(=O)Oc2cc(OS(=O)(=O)c3ccc(C)cc3)cc(OS(=O)(=O)c3ccc(C)cc3)c2)cc1`, for which the growth was 107% (inactive).

As for `O=C(/C(=C/c1ccc([N+](=O)[O-])cc1)SCc1ccccc1)c1ccc(Cl)cc1`, the growth was 74.4% (inactive).

On to `CC(C)Cn1cnc2c(=O)[nH]c(N)nc21`, for which the growth was 63.8% (inactive).

Turning to `CCC(c1ccccc1)C(CC)c1ccc(O)c(O)c1` (stereo not given), the growth was 68% (inactive).

Take `CC1=NN(c2nc(-c3ccc(Cl)cc3)c(C#N)c(N3CCOCC3)n2)C(=O)C1`: the growth is 81.8% (inactive).

On to `N#Cc1c2cccnc2c2nnc3cc(Cl)c(Cl)cc3n12`, for which the growth was 23.3% (inactive).

As for `COc1ccc(OC)c(/C=C/C(=O)N/N=C/c2ccccc2)c1`, the growth is 46.3% (inactive).

As for `COc1cc(C)ccc1C(=O)c1ccc(C)cc1OC`, the growth was 8.59% (active).

Turning to `COc1cccc(NC(=O)c2sc3nc4c(cc3c2N)CCCC4)c1`, the growth was 5.68% (active).

As for `COc1cc2ncnc(Nc3ccc(S(=O)(=O)Nc4nccs4)cc3)c2cc1OCCCN1CCCC1`, the growth was 109% (inactive).

Consider `O=C(NCCNc1nccc(-c2c(-c3cccc(O)c3)nc3sccn23)n1)c1ccccc1O`, for which the growth was 59.8% (inactive).

Turning to `O=C(O)CC1CCCCC1c1ccccc1` (stereo not given), the growth was 99.9% (inactive).

As to `CC1(C)N=C(N)N=C(N)N1c1cccc(CN)c1`, the growth is 86.8% (inactive).

Turning to `CC(=O)C1CC(C)CCC1C(C)C` (stereo not given), the growth is 58.7% (inactive).

In the case of `OC(c1cc(C(F)(F)F)nc2c(C(F)(F)F)cccc12)C1CCCCN1` (stereo not given), the growth was 50.3% (inactive).

In the case of `N=C1N=C(N)CS1`, the growth was 112% (inactive).

Consider `CN(C)c1ncc(C#Cc2c(F)cccc2F)c2ccccc12`, for which the growth was 59.9% (inactive).

Regarding `O=C(N=Nc1c(O)[nH]c2ccccc12)c1cc(-c2ccccc2)on1`, the growth is 97.5% (inactive).

In the case of `O=C(Nc1ccc(NCCN2CCOCC2)nc1)c1ccc([N+](=O)[O-])cc1`, the growth is 127% (inactive).

As for `Nc1nc(Cl)cc(NCCCCNc2cc(Cl)nc(N)n2)n1`, the growth is 101% (inactive).

For `CC(=O)c1cnc2ccc(-c3cc(Cl)c(O)c(Cl)c3)nc2c1NC1CCC(CN(C)C)CC1` (stereo not given), the growth was -14.8% [2.5 µM] (active).

`O=C(CSc1nc(-c2ccccc2)cc(=O)[nH]1)Nc1nc(-c2ccccc2)cs1`: the growth was 95.7% (inactive).

In the case of `C=C(C)[C@@H]1CC[C@]2(C(=O)OCCOCCOCC[P+](c3ccccc3)(c3ccccc3)c3ccccc3)CC[C@]3(C)[C@H](CC[C@@H]4[C@@]5(C)CC[C@H](C)C(C)(C)[C@@H]5CC[C@]43C)[C@@H]12`, the growth was -72.5% (active).

Regarding `O=C(/C=C/c1ccccn1)c1ccc(OCc2nnc(-c3ccc(Cl)cc3)o2)cc1`, the growth was 43% (inactive).

For `C=CCn1c(SCC(=O)Nc2ccc(C(=O)/C=C/c3cc(OC)c(OC)c(OC)c3)cc2)nnc1-c1cc(-c2ccc(Cl)cc2)nc2ccccc12`, the growth is 98.7% (inactive).

`O=C(NC(CSSCC(NC(=O)OCc1ccccc1)C(=O)O)C(=O)O)OCc1ccccc1` (stereo not given): the growth was 14.3% (inactive).

Turning to `CCn1cc(C(=O)O)c(=O)c2cc(F)c(N3CCN(CC(=O)Nc4ccccc4)C(C)C3)c(F)c21` (stereo not given), the growth is 104% (inactive).

As for `COc1ccc(-n2nc(C)c3c(Nc4ccc(NC(=O)Nc5cc(C(F)(F)F)ccc5F)cc4)ncnc32)cc1`, the growth is 45.8% (inactive).

In the case of `COc1cc(NC(=O)c2sc3nc4c(cc3c2N)C(O)CCC4)cc(OC)c1` (stereo not given), the growth was 73.2% (inactive).

For the molecule `O=C(/C=C1\C(=O)N(Cc2ccc([N+](=O)[O-])cc2)c2ccccc21)c1ccc(OCCN2CCCC2)cc1`, the growth is 17.5% (inactive).

Turning to `c1ccc(-c2n(Cc3ccc4ccccc4n3)cc[n+]2Cc2ccc3ccccc3c2)cc1`, the growth was -54.3% (active).

Regarding `C=C1C(=O)O[C@H]2[C@H]1CC/C(CNC(=O)/C=C/c1ccc(Cl)cc1Cl)=C\CC[C@@]1(C)O[C@@H]21`, the growth was -27.4% (active).

On to `Cc1ccc(-c2cc(-c3ccccc3C)[nH]c(=O)c2C#N)s1`, for which the growth is 80.4% (inactive).

As to `COc1cccc2c(N=NC(=O)c3ccc(S(N)(=O)=O)cc3)c(O)[nH]c12`, the growth was 98.4% (inactive).

On to `CS(=O)(=O)OC1CC(n2ccc(=O)[nH]c2=O)OC1COC(c1ccccc1)(c1ccccc1)c1ccccc1` (stereo not given), for which the growth was 97.6% (inactive).

Consider `OC(c1cc2c(Cl)cc(Cl)cc2c2cc(C(F)(F)F)ccc12)C1CCCCN1` (stereo not given), for which the growth was -39.1% (active).

Turning to `CCN(CC)c1ccc(/C=C/C=C2\NC(=O)NC2=O)cc1`, the growth was 50.8% (inactive).

Source of the values: PubChem BioAssay (NCI).
